Compound activity deposited in PubChem by National Center for Advancing Translational Sciences (NCATS).
LDHA inh = inhibitors of human lactate dehydrogenase A; P00338; purified LDHA, NADH/diaphorase-resazurin fluorescence; active compounds read low; activity change, % (values are at about 110 or 230 µM); actives 0.15% (n = 480,000); AID 1347041; in the data active means activity change below about -30%; inconclusive means mostly about -25% to -30%;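 further: plate controls were DMSO wells for no effect and wells without enzyme for full effect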
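LDH5 2 nM; NADH 0.06 mM, pyruvate 0.2 mM; 200 mM Tris pH 7.4, EDTA, Tween-20; 5 min RT. Detection: diaphorase 0.133 mg/mL + resazurin 37 µM, fluorescence ex540/em590 at 0 and 20 min; normalized to enzyme-free and DMSO wells.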
IL-1B inflam inh = blocks inflammasome-driven IL-1 beta release; actives 4.7% (n = 360,000); activity change, % at 57.5 µM; THP-1 LPS/ATP IL-1B secretion, AlphaLISA, 16 h; active compounds read low; in the data active means activity change below about -50%; inconclusive means mostly about -30% to -49%
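Secreted IL-1B measured by AlphaLISA bead assay after 16 h compound exposure of THP-1 cells; compounds (final up to 57.5 uM) added 1 h before LPS (250 ng/mL) and ATP (1.25 mM) stimulation; lower signal means less secretion.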
VP16 counter = inhibits Gal4-VP16 luciferase reporter, ROR gamma counter-screen; actives 3.5% (n = 310,000); Drosophila S2 Gal4-VP16 UAS-luciferase, luminescence, 20 h; Potency, µM (highest dose often 53.6 µM), for inactives: top-dose activity, negative = inhibition, most hits filed as inhibitors; AID 2546;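 further: Gal4-VP16 expression switched on by copper sulfate through the metallothionein promoter; potency means the concentration at half of the fitted maximal effect; nearly all actives have a fitted effect of over 50% in size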
RORgamma inh = inhibitors of mouse ROR gamma transcriptional activity. Drosophila S2 Gal4-RORgamma UAS-luciferase reporter, 20 h. Potency, µM (series often up to 53.6 µM), inactives show top-dose activity change, negative = inhibition, usual class: inhibitors. actives 5.4% (n = 310,000); further: potency means the concentration at half of the fitted maximal effect; nearly all actives have a fitted effect of over 60% in size
Target sequence (P51450 whole entry, looked up, the tested form may be a part): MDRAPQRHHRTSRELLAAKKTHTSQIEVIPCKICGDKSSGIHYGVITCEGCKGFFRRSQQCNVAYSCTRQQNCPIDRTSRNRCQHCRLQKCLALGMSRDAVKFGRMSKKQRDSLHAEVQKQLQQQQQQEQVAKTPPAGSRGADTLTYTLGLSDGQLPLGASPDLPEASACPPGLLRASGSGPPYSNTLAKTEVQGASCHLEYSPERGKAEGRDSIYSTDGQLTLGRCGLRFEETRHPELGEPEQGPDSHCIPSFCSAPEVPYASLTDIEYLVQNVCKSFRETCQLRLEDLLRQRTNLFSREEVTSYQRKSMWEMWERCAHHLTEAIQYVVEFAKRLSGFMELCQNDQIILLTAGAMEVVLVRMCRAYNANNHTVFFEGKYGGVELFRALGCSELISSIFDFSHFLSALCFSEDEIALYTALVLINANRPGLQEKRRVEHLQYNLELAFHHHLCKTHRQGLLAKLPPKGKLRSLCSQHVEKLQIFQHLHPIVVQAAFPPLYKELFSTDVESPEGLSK
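Using a luciferase readout, inhibitors were identified by reduced reporter activity in Drosophila cells coexpressing a copper-inducible Gal4–ROR gamma fusion and UAS-driven Photinus luciferase, incubated 20 hr after 700 uM copper sulfate.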
DT40 TDP1 CPT = DT40-hTDP1 cell growth loss with CPT. chicken DT40 Tdp1-/-;hTDP1 cells + 20 nM CPT, ATP luminescence, 48 h. Potency, µM (highest dose often 46.2 µM), for the others: top-dose activity change, negative = growth inhibition, usual class: inhibitors. actives 12% (n = 420,000); further: potency means the concentration at half of the fitted maximal effect; nearly all actives have a fitted effect of over 55% in size
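Chicken DT40 Tdp1-/- cells complemented with human TDP1, 400 cells/well, exposed to compounds plus 20 nM camptothecin for at least 48 h at 37 C; viability read as ATP content by CellTiter-Glo luminescence.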
DT40 TDP1 no CPT = qHTS for Inhibitors of human tyrosyl-DNA phosphodiesterase 1 (TDP1): qHTS in cells in absence of CPT. Potency, µM (doses to about 46.2 µM), for inactives: top-dose activity change, negative = growth inhibition, actives largely listed as inhibitors. AID 686978, 2013. actives 15% (n = 420,000). DT40 Tdp1-/- hTDP1 cells, no CPT, ATP luminescence, 48 h; further: potency means the concentration at half of the fitted maximal effect; nearly all actives have a fitted effect of over 55% in size
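Camptothecin absent (DMSO only). Human TDP1-complemented DT40 knockout cells, 400 cells/well, 37 °C for minimum 48 hr; ATP measured via CellTiter-Glo, 30 min dark incubation, luminescence.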
The depositor's hits bear a star; ? = inconclusive; . = no result shown; [ ] = dose if it differs, or a comment. An excerpt weighted towards active compounds, which were near 18% of everything screened. Unless noted, the call rests on the fitted dose curve; in most records, active means well fitted curve in the direction sought with a large enough effect; inconclusive means small, poorly fitted or top-dose-only effect, or another doubt; inactive means no such curve, though single readings can be large; an effect the other way counts as inactive or inconclusive. Unless noted, on the % scale 0 is the no-effect control and ±100 the full control effect.

SMILES | LDHA inh | IL-1B inflam inh | VP16 counter | RORgamma inh | DT40 TDP1 CPT | DT40 TDP1 no CPT
Cc1cccc(C(=O)NNC(=O)c2c(-c3ccccc3Cl)noc2C)c1O | 0 | -4 | -26% | 10µM* | ? | 29µM*
CCOc1ccc(CCNC(=O)c2cn(C)c3ccc(S(=O)(=O)N4CCCCCC4)cc3c2=O)cc1OCC | -4 | . | . | . | ? | ?
O=C(Nc1ccc(Br)cc1)Nc1cnccn1 | -2 | -1 | . | . | ? | ?
Cc1ccc(S(=O)(=O)N2CCOCC2)cc1NC(=O)COC(=O)/C=C/c1ccco1 | -8 | 0 | . | . | -17% | ?
O=C(NCCN1C(=O)S/C(=C\c2ccccc2F)C1=O)C1=COCCO1 | 2 | 2 | . | . | ? | 2.9µM*
COc1ccc(N2CCN(C(=O)Cn3c(=O)[nH]c4ccccc4c3=O)CC2)cc1 | . | . | 1% | 22% | . | .
COc1ccc(-n2c(SCC(=O)Nc3cccc(C(=O)O)c3)nnc2-c2ccco2)cc1 | -2 | 12 | -13% | -6% | -7% | 0%
COc1ccc(NC(=O)CN(C)CC(=O)Nc2cccc(F)c2)cc1S(=O)(=O)N1CCCCC1 | ? | -24 | . | . | ? | ?
Cc1sc2ncnc(SCC(=O)Nc3nc(-c4ccc(F)c(F)c4)cs3)c2c1C | -11 | 33 | -12% | ? | -11% | 21µM*
O=C(Nc1ncnc2sc3c(c12)CCC3)c1ccco1 | 2 | -6 | -7% | -19% | -7% | -9%
CCOC(=O)c1c(C)[nH]c(C(=O)N2CCN(C(=O)OCC)CC2)c1C | -6 | -2 | -11% | -29% | 0% | 11%
C=CCn1c(C(C)NC(=O)c2ccccc2)n[nH]c1=S (configuration not stated) | -3 | 3 | 2% | ? | 2% | -3%
Cc1ccc(S(=O)(=O)NN2C(=O)c3ccccc3NC2c2ccccn2)cc1 (configuration not stated) | 0 | -112* | 2% | -12% | 3% | -11%
Cn1c(=O)c2c(nc(NCc3ccc4c(c3)OCO4)n2C)n(C)c1=O | 2 | 11 | 0% | -14% | ? | -26%
COc1ccc(C(=O)NCc2n[nH]c(=S)n2-c2ccccc2)cc1OC | -9 | -1 | -5% | -34% | 3% | ?
O=C(CN1CCN(C(=O)c2ccco2)CC1)Nc1cc(S(=O)(=O)N2CCCC2)ccc1Cl | -14 | -16 | . | . | ? | 6.5µM*
CCCC[C@@H]1CNC(=S)N1CCCc1cc(OC)c(OC)c(OC)c1 | -8 | -4 | ? | 8.9µM* | ? | ?
C=C(C)COc1ccc2cc(-c3ccc(OC)cc3OC)c(=O)oc2c1 | 3 | . | . | . | . | .
CCNc1oc(/C=C/c2ccc(OCC)cc2)nc1C#N | -9 | -1 | -16% | 23% | 7.3µM* | 8.2µM*
Cc1c(Cc2ccccc2)c(NCCCO)n2c(nc3ccccc32)c1C#N | 2 | -20 | -7% | 13% | 21µM* | 16µM*
Cc1ccc(N2C(=O)c3cccc4c([N+](=O)[O-])ccc(c34)C2=O)c2cccnc12 | -8 | 13 | -11% | 25% | 0.82µM* | 0.73µM*
Cc1ccc2c(CN3CCc4ccccc43)cc(=O)oc2c1C | 0 | . | . | . | . | .
Cc1cccc(NS(=O)(=O)c2ccc(C(=O)NCC(c3ccco3)N3CCCCC3)cc2)c1C (configuration not stated) | -4 | ? | . | . | ? | 23µM*
COc1ccccc1N(CC(O)Cn1c2ccccc2c2ccccc21)S(=O)(=O)c1ccccc1 (configuration not stated) | -6 | -101* | -18% | ? | ? | ?
Cc1ccc(CNC(=O)c2ccc(N3CCC4(CC3)CC(c3ccccc3)=NO4)c(N)c2)cc1 | -2 | 40 | ? | -19% | 2.6µM* | ?
SMILES | LDHA inh | IL-1B inflam inh | VP16 counter | RORgamma inh | DT40 TDP1 CPT | DT40 TDP1 no CPT
Cc1cccc(C)c1NC(=O)c1c(O)c2ccccc2[nH]c1=O | -2 | -6 | . | . | 18µM* | ?
CC(=O)c1c(C)[nH]c(C(=O)OCc2ccc([N+](=O)[O-])cc2)c1C | -7 | 20 | -2% | ? | ? | ?
CCN1C(=O)/C(=C\c2cn(-c3ccccc3)nc2-c2cccnc2)SC1=S | -7 | 9 | 2% | 0% | 15µM* | ?
CC(C)(C)NC(NC(=O)c1ccc(C(C)(C)C)cc1)C(Cl)(Cl)Cl (configuration not stated) | 7 | . | . | . | . | .
Cc1ccc(-c2cc(C(=O)Nc3cc(C)n(C)n3)c3ccccc3n2)cc1 | -2 | . | . | . | . | .
O=C(Nc1ccccc1F)c1cnn2c(C(F)F)cc(C3CC3)nc12 | 0 | . | . | . | . | .
CCCCN(C)C(=O)c1ccc(Nc2nc(C(N)COCc3ccccc3)cs2)nc1 (configuration not stated) | -9 | ? | . | . | 12µM* | 15µM*
COC(=O)c1ccccc1-c1ccc(C=C(C#N)C#N)o1 | 3 | . | . | . | . | .
CN(c1ccc(S(=O)(=O)N2CCOCC2)cn1)C1CCCCC1 | 1 | 18 | -6% | 31% | -62% | 23µM*
CCN(CC)S(=O)(=O)c1ccc(C(=O)Nc2nn[nH]n2)cc1 | -2 | . | . | . | . | .
Cc1ccc(C)c(-n2c(C)nc3c(cnn3-c3ccc(F)cc3)c2=O)c1 | 9 | . | . | . | . | .
COC(=O)c1ccc(NC(=O)CN2CCN(S(=O)(=O)c3cc(Cl)ccc3OC)CC2)cc1 | 0 | 17 | -19% | -23% | ? | 16µM*
CC(C)Oc1cccc(C(=O)C2CCCN(C(=O)c3ccccn3)C2)c1 (configuration not stated) | -15 | 36 | 0% | 41% | 21µM* | 10µM*
O=C(CN(c1cccc(C(F)(F)F)c1)S(=O)(=O)c1ccc(Cl)c([N+](=O)[O-])c1)NCc1ccccc1Cl | -3 | -100* | ? | -13% | 16µM* | 16µM*
O=C(NC(=S)N1CCc2ccccc21)C1CCC1 | -5 | 42 | ? | 2.8µM* | -3% | -16%
Cc1ncc(C)c2c([N+](=O)[O-])cccc12 | 5 | ? | . | . | -8% | 23µM*
Cn1c(=O)c2c(ncn2CC(=O)Nc2ccc3c(c2)OC2(CCCC2)O3)n(C)c1=O | -21 | . | . | . | . | .
CCCCNS(=O)(=O)c1ccc2nc(SCC(N)=O)[nH]c2c1 | -6 | -2 | -3% | 18% | -10% | ?
O=C1c2ccccc2-c2onc3ccc(NCc4ccco4)c1c23 | 34 | -97* | -28% | ? | ? | 23µM*
